Bioassay records from PubChem.
Mdm2 MdmX PPI – inhibitors of human Mdm2/MdmX interaction; 3% of 330,000 active; AID 485346; O15151+Q00987; SaOS-2 split-luciferase Mdm2/MdmX complementation, luminescence; inhibition, % at 8 µM;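 active means inhibition of at least 50% at 8 µM in the primary screen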
Target sequence (O15151 whole entry, looked up): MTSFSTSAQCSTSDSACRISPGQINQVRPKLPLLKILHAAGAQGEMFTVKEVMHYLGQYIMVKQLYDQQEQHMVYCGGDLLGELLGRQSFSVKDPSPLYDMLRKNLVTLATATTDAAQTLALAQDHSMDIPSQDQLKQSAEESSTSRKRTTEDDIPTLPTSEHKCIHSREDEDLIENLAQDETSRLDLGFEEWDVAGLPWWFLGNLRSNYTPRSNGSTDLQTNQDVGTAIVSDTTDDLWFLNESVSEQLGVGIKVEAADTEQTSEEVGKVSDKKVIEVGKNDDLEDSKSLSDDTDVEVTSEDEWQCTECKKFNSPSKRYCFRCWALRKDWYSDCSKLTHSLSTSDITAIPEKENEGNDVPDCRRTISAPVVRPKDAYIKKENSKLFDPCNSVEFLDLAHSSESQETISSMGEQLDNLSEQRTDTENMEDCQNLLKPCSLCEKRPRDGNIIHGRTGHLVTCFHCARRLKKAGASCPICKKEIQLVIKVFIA
Target sequence (Q00987 whole entry, looked up): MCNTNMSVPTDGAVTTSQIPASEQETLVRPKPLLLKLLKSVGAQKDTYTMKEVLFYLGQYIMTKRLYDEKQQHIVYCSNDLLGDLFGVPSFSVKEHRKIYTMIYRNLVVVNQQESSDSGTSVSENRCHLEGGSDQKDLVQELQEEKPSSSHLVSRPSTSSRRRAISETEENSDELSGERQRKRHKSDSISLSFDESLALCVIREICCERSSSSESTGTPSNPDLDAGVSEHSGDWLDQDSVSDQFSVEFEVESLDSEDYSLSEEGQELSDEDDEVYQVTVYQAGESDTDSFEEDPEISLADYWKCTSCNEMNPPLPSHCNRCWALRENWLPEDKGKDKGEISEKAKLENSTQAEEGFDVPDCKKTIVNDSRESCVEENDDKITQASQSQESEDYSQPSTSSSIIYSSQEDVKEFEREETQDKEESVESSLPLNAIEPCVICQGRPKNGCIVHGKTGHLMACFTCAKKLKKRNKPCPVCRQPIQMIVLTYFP
TIM10 inh – growth inhibitors of TIM10 yeast strain; S. cerevisiae TIM10 strain growth, BacTiter-Glo luminescence, 24 h; inhibition, % at 10 µM; 1.4% of 330,000 active; AID 463195;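 active means inhibition of 40% or more at the single tested concentration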;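 further: wild-type TIM10 isogenic control strain grown at permissive 25 °C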
MPTP block – permeability transition pore inhibition; isolated mouse mitochondria, Ca2+ swelling absorbance, 30 min; inhibition, % at 10 µM; 1.4% of 360,000 active; AID 602449;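 active means inhibition of 50% or more, scaled per plate between neutral and stimulator controls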
tim10-1 inh – growth inhibitors of tim10-1 mutant yeast; AID 463190; S. cerevisiae tim10-1 ts strain growth, BacTiter-Glo, 24 h; 2.2% of 330,000 active; inhibition, % at 20 µM;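 active means inhibition of at least 40%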;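 further: mutant grown at 25 °C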
tim23-1 inh – inhibits growth of tim23-1 mutant yeast; S. cerevisiae tim23-1 growth, BacTiter-Glo luminescence, 24 h; inhibition, % at 20 µM; 1.3% of 330,000 active;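 active means growth inhibition of the mutant yeast at or above 50%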;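 further: temperature-sensitive mutant grown at 25 °C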
TIM10 conf – TIM10 yeast growth inhibition, confirmed. shares compounds with TIM10 inh. S. cerevisiae tim10 strain growth, BacTiter-Glo luminescence, 24 h. inhibition, % at 10 µM. 63% of 4,600 active;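 active means inhibition of yeast growth at or above a set limit in either of two replicates at 10 µM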; further: this counterscreen used the strain with wild-type TIM10
Hits are given with their value; i = inactive; nt = no result given. Only some compounds are listed: those with a hit (about 6.3% of all), similar ones and a draw of the others.

SMILES	Mdm2 MdmX PPI	TIM10 inh	MPTP block	tim10-1 inh	tim23-1 inh	TIM10 conf
CC(=O)NC(c1ccc(F)c(F)c1)c1nc(-c2ccccc2C)cs1 (stereo unspecified)	nt	nt	i	nt	nt	nt
Cc1c(-c2ccc(F)cc2)nc(N)c(C#N)c1-c1cccs1	i	i	i	i	i	nt
Cc1cccn2cc(-c3ccccc3)nc12	i	i	i	i	i	nt
O=C(NC(=S)Nc1ccc(Cc2ccncc2)cc1)c1ccccc1	i	51	i	i	i	i
Cc1cc(C)cc(C(=O)NC(=S)Nc2ccc(Cc3ccncc3)cc2)c1	i	47	i	i	i	i
CCCn1c(CC)nc([N+](=O)[O-])c1Sc1ncn[nH]1	nt	nt	i	nt	nt	nt
COc1ccc(-c2cc(C3CCN(c4cc(Cl)nc(N)n4)CC3)[nH]n2)cc1	i	43	i	i	i	i
COC(=O)c1ccc(NC(=S)NCCc2ccccc2)cc1	i	i	i	i	i	nt
CSc1nc2sc3c(c2c(=S)[nH]1)CC(C)(C)OC3	i	43	i	i	i	44
Cc1snc(S(=O)(=O)/C(C#N)=N\Nc2ccccc2)c1C#N	i	i	i	i	i	nt
N#CC(C#N)=C1C=CC=CN1/C(=C\c1ccccc1)C(=O)c1cccs1	i	43	i	i	i	i
CCc1nc2ccc(C(=O)NCCCn3ccnc3)cn2c1N(C)CCC(C)C	nt	nt	i	nt	nt	nt
CCOC(=O)CC1=NN(c2ccccc2)C(=O)/C1=C\c1ccc(OC)cc1OC	i	47.9	i	i	i	i
COc1ccccc1N1CCN(C(=O)c2ccc([N+](=O)[O-])s2)CC1	i	43	i	i	i	i
Cc1cc(OCc2cccc(S(=O)(=O)N3CCOCC3)c2)ccc1Cl	i	49.5	i	i	i	i
COc1ccc(CCNC(=O)CSc2nc3ccsc3c(=O)n2Cc2ccccn2)cc1OC	nt	nt	i	nt	nt	nt
COc1c2ccccc2nn1C(C)C	nt	nt	i	nt	nt	nt
O=c1ccc2c(ccc3ncccc32)o1	nt	nt	i	nt	nt	nt
Cc1[nH]nc(-c2ccc(OCc3cnn(-c4ccccc4)c3)cc2O)c1Oc1ccc(F)cc1	i	i	i	i	i	nt
O=C(COc1ccc(Cl)cc1)N1CCN(c2ccc([N+](=O)[O-])c(N3CCCCC3)c2)CC1	i	42	i	i	i	i
O=S1(=O)CC(N2CCN(CC3CC3)CC2)CN1Cc1cn(Cc2ccccc2C(F)(F)F)nn1 (stereo unspecified)	nt	nt	i	nt	nt	nt
Cc1cnc(CNC(=O)c2csc([C@@H]3O[C@H](CO)[C@H](O)[C@H](O)[C@H]3O)n2)cn1	nt	nt	i	nt	nt	nt
COC(=O)c1cc(S(=O)(=O)Nc2cccc(C)c2C)cn1C	i	84.2	i	i	i	i
NNc1nc2c(-c3ccc(Cl)cc3)nnn2c2ccccc12	i	69.3	i	i	i	70.0
COc1ccc([C@H]2CC(=O)C=C(c3cc(C)ccc3OC)C2)cc1	i	i	i	i	i	nt
SMILES	Mdm2 MdmX PPI	TIM10 inh	MPTP block	tim10-1 inh	tim23-1 inh	TIM10 conf
CC(=O)NC1CCCc2c1cnn2-c1ccc(C(C)(C)C)cc1 (stereo unspecified)	i	i	i	i	i	nt
CCCCCOC(=O)c1[nH]c2c(c1C)C(=O)C(C(=O)OC)C(C)C2 (stereo unspecified)	i	43.1	i	i	i	36.8
Cc1ccc(S(=O)(=O)/N=C(/NC(=S)Nc2ccccc2)c2ccccc2)cc1	i	46	i	i	i	i
Cc1c(CC(=O)NCC(=O)NCC(=O)N[C@@H](Cc2ccccc2)C(=O)O)c(=O)oc2c(C)c(O)ccc12	nt	nt	i	nt	nt	nt
O=C(NCCc1c[nH]c2ccccc12)/C(=C/c1ccco1)NC(=O)c1ccco1	i	i	i	i	i	nt
CCCCN(C)c1c(C)nc2ccc(C(=O)N(C)Cc3ccco3)cn12	nt	nt	i	nt	nt	nt
Cc1ccc(NC(=S)NC2CCSc3ccccc32)cc1C (stereo unspecified)	i	i	i	i	i	nt
O=C(COc1ccc2c(c1)OCO2)NC12CC3CC(CC(C3)C1)C2	i	47.1	i	i	i	32.5
C[C@@H]1CN([C@@H](C)CO)C(=O)c2cc(NS(=O)(=O)c3ccc(F)cc3)ccc2O[C@@H](C)CCCCO[C@H]1CN(C)C(=O)NC1CCCCC1	nt	nt	i	nt	nt	nt
O=C(Nc1ccc(S(=O)(=O)N2CCCC2)cc1)c1cc(F)c(F)cc1Cl	i	41	i	i	i	33
Cc1cc(C)c(C(=O)C(C)OC(=O)Cn2cnc3c2c(=O)n(C)c(=O)n3C)cc1C (stereo unspecified)	i	58	i	i	i	i
N#Cc1cc2cc(Cl)ccc2[nH]c1=O	nt	nt	i	nt	nt	nt
CC(C)[C@H](NC(=O)OC(C)(C)C)c1cc(C(=O)N2CCOCC2)c(N)s1	nt	nt	i	nt	nt	nt
CCc1nc2sc3c(c2c(=S)[nH]1)CC(C)(C)OC3	i	i	i	i	i	nt
Cc1ccc2cc(CCNC(=O)c3cc4ccccc4o3)c(=O)[nH]c2c1C	i	57.8	i	i	i	32.0
CCN(CC)c1ccc(-n2c(C)c(C(C)=O)c(C(C)=O)c2C)cc1	i	44	i	i	i	i
C[C@@H]1CCCCO[C@H](CN(C)C(=O)Cc2ccccc2)[C@@H](C)CN([C@H](C)CO)C(=O)c2cc(N(C)C)ccc2O1	nt	nt	i	nt	nt	nt
O=C(c1cnn2c1NC(c1ccc(Br)cc1)CC2C(F)(F)F)N1CCN(C23CC4CC(CC(C4)C2)C3)CC1 (stereo unspecified)	i	42.0	i	i	i	i
C[C@H](NC(=O)c1ncn2c1C(=O)NC[C@H]2C)c1ccccc1	nt	nt	i	nt	nt	nt
COc1ccc(S(=O)(=O)N2CCCCCC2)cc1C(=O)N1CCN(C(C)=O)CC1	nt	nt	i	nt	nt	nt
COCCN1Cc2cccc(C(=O)Nc3ccc(-c4nc5ccccc5[nH]4)cc3)c2C1=O	i	i	i	i	i	nt
O=C(Nc1ccc2c(c1)nc1n2CCSC1)c1ccccc1	i	66.3	i	i	i	67.2
COc1ccc(NC(=O)C2(C)CCN2Cc2ccccc2Cl)cc1OC (stereo unspecified)	nt	nt	i	nt	nt	nt
Cc1ccc(NC(=O)CN(C)C(=O)COc2c(Cl)cc(Cl)c3ccc(C)nc23)cc1	i	40	i	i	i	i
O=C1c2ccccc2C(=O)C1c1ccnc2ccccc12	i	49	i	i	i	39
SMILES	Mdm2 MdmX PPI	TIM10 inh	MPTP block	tim10-1 inh	tim23-1 inh	TIM10 conf
COc1ccc(N=Cc2nc(-c3ccccc3)oc2OC(=O)c2ccccc2)cc1	i	50	i	i	i	32
O=C(CCS(=O)(=O)c1ccccc1)Nc1ncc([N+](=O)[O-])s1	i	40.9	i	i	i	33.3
Cc1[nH]n(-c2ccccc2)c(=O)c1N=Nc1ccccc1C(=O)O	i	i	i	i	i	nt
c1ccc(C(c2nnnn2C2CCCC2)N2CCN(c3nc4ccccc4s3)CC2)cc1 (stereo unspecified)	i	47	i	i	i	i
CNC(=O)C[C@H]1C(=O)N(C2CCCCC2)C[C@@H]1c1ccc(Br)cc1	nt	nt	i	nt	nt	nt
NNC(=O)c1ccc2nc(-c3ccc(Br)cc3)cn2c1	i	40	i	i	i	i
S=c1[nH]nc(COc2ccc(Cl)cc2)n1C1CCCCC1	i	40	i	i	i	i
CCCCc1c(-c2ccccc2)ncn1CCc1ccccc1OC	nt	nt	i	nt	nt	nt
S=C(NCc1ccccc1Cl)Nc1ccccc1Cl	i	42.6	i	i	i	38.5
CCCCN(CCCC)C(=S)NC(=O)c1ccccc1Cl	i	48	i	i	i	i
O=C(c1ccccc1)N1N=C(C(F)(F)F)CC1(O)c1ccc(F)cc1 (stereo unspecified)	i	67	i	i	i	i
